Potency and activity, negative = cell killing data for twelve compounds are collected here from PubChem BioAssay (NCATS).

Molecules are shown by their SMILES. Results filed as inconclusive are left out. Values without a mark were called inactive. Activity calls are given as the source filed them. Calls follow the shape of the dose curve; as a rule, active = well fitted curve in the direction sought with a large enough effect; inconclusive = small, poorly fitted or top-dose-only effect, or another doubt; inactive = no such curve, though single readings can be large; an effect the other way counts as inactive or inconclusive.

Assay [1] deals with CAOV3. The assay is described as follows: Primary qHTS to identify gynecologic anti-cancer compounds using libraries of approved drugs and bioactive compounds (AID 1345084). Also: nearly all actives have a fitted effect of over 55% in size. The conditions noted are these: Gynecologic cancer cell panel viability, ATPlite luminescence, 48 h; series mostly up to 57.5 µM. The essentials: (§1)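 Measured: luminescence after ATPlite addition (15 min, RT). Exposure: 48 h, 37 C, 5% CO2.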

For assay [2], the system named is CASKI. The description is as above. The conditions noted are these: Gynecologic cancer cell panel viability, ATPlite luminescence, 48 h; series mostly up to 57.5 µM. The method in brief:
as §1

For assay [3], the system named is HeLa. Described as above. The conditions noted are these: Gynecologic cancer cell panel viability, ATPlite luminescence, 48 h; series mostly up to 57.5 µM. The method in brief:
as §1

Assay [4] has as its system JEG-3. Described as above. Particulars: Gynecologic cancer cell panel viability, ATPlite luminescence, 48 h; series mostly up to 57.5 µM. The method in brief:
as §1

Assay [5] deals with OV90. The description is as above. The conditions noted are these: Gynecologic cancer cell panel viability, ATPlite luminescence, 48 h; series mostly up to 57.5 µM. The method in brief:
as §1

The subject of assay [6] is SKOV3. Described as above. The conditions noted are these: Gynecologic cancer cell panel viability, ATPlite luminescence, 48 h; series mostly up to 57.5 µM. The essentials: as §1
The subject of assay [7] is Tov-21-G. The assay is described as above. The conditions noted are these: Gynecologic cancer cell panel viability, ATPlite luminescence, 48 h; series mostly up to 57.5 µM. The method in brief: as §1
Assay [8] deals with Tov112D. The description is as above. The conditions noted are these: Gynecologic cancer cell panel viability, ATPlite luminescence, 48 h; series mostly up to 57.5 µM. The method in brief:
as §1

Assay [9] relates to UISO. Nature of the assay: qHTS assay to identify novel small-molecules to repurpose for Merkel cell carcinoma treatment (AID 1296009). Also: nearly all actives have a fitted effect of over 60% in size. The conditions noted are these: MCC and control cell lines, CellTiter-Glo viability, 72 h; series mostly up to 46 µM. The method in brief: (§2)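 Luminescence from CellTiter-Glo, read 10 min after addition at room temperature, reported viability following a 72 hr, 37 degree celsius treatment with NPC or MIPE compounds in titration; values normalized to plate controls.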

Assay [10] concerns WaGa. The assay is described as above. Particulars: MCC and control cell lines, CellTiter-Glo viability, 72 h; series mostly up to 46 µM. The essentials: as §2
The test system of assay [11] is NIH3T3. Described as above. The conditions noted are these: MCC and control cell lines, CellTiter-Glo viability, 72 h; series mostly up to 44.8 µM. The method in brief: as §2
For assay [12], the system named is C33A. Nature of the assay: Primary qHTS to identify gynecologic anti-cancer compounds using libraries of approved drugs and bioactive compounds (AID 1345084). Also: nearly all actives have a fitted effect of over 55% in size. The conditions noted are these: Gynecologic cancer cell panel viability, ATPlite luminescence, 48 h; series mostly up to 57.5 µM. The method in brief:
as §1

Assay [13] has as its system Es-2. The assay is described as above. Particulars: Gynecologic cancer cell panel viability, ATPlite luminescence, 48 h; series mostly up to 57.5 µM. The essentials: as §1
For assay [14], the system named is Hek293T. The description is as above. Particulars: Gynecologic cancer cell panel viability, ATPlite luminescence, 48 h, control line for the selectivity index; series mostly up to 57.5 µM. The essentials: as §1
The subject of assay [15] is PA-1. Described as above. The conditions noted are these: Gynecologic cancer cell panel viability, ATPlite luminescence, 48 h; series mostly up to 57.5 µM. The method in brief: as §1
Assay [16] relates to MKL-2. The assay is described as follows: qHTS assay to identify novel small-molecules to repurpose for Merkel cell carcinoma treatment (AID 1296009). Also: nearly all actives have a fitted effect of over 60% in size. Particulars: MCC and control cell lines, CellTiter-Glo viability, 72 h; series mostly up to 46 µM. The essentials: as §2
Assay [17] is described as follows: Drug repurposing screens with cells derived from glioblastoma tumor samples (AID 1345199). Also: nearly all actives have a fitted effect of over 40% in size. The conditions noted are these: GBM patient neurospheres viability, ATP luminescence, 48 h. The method in brief:
(§3)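 Primary testing used CD133+ neurospheres from four GBM patients, seven concentrations, 48 h exposure and ATP-based viability; confirmation added three slower-growing patient lines.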

For assay [18], the system named is astro. The description is as above. The conditions noted are these: viability, ATP luminescence, 48 h; series mostly up to 45.9 µM. The essentials:
as §3

The mark [19] stands for this setting: at 45.9 µM (top of the series), tumour line B.
% is scaled to controls: 0 for no effect and ±100 for the full control effect; potency is read from the fitted curve at half-maximal effect.

For `Cc1cc(-c2ncc(CC(=O)Nc3ccc(-c4cnccn4)cn3)cc2C)ccn1`, the Potency result in assay [1], in assay [2], in assay [3], in assay [4], in assay [5] and in [7] was “inactive” each time. In assay [8], the Potency result is “inactive”. The Potency in assay [6] was 39.8 µM (active).

On to `CN1CC(=O)NC1=NC(=O)Nc1cccc(Cl)c1`, for which the Potency entry in assay [9] and in [10] was “inactive” in each case.

As for `O[C@@H](COc1cccc2ncccc12)CN1CCN(C2c3ccccc3[C@@H]3[C@H](c4ccccc42)C3(F)F)CC1` (stereo partly drawn), the Potency entry in assay [11], in [12], in assay [1], in assay [2], in assay [13] and in assay [3] was “inactive” each time. Further, the Potency entry in assay [14], in assay [4], in [5], in assay [15], in assay [6] and in assay [7] was “inactive” in each case. In addition, the Potency entry in assay [8] was “inactive”.

Turning to `C[C@@]1(C(=O)Nc2ccc(F)nc2)CCCN1c1nc(Nc2cc(C3CC3)[nH]n2)c2cccn2n1`, the Potency was 4.61 µM (active) in assay [11]; 0.0833 µM (active) in [9]; 3.32 µM (active) in assay [10]; 14.1 µM (active) in assay [2]; 3.98 µM (active) in assay [3]; 5.01 µM (active) in assay [15]. Moreover, the Potency in [7] was 12.6 µM (active). The Potency entry in assay [12], in assay [13], in assay [4] and in assay [8] was “inactive” each time.

Consider `CNC1CCC(N(Cc2cccc(-c3ccncc3)c2)C(=O)c2sc3ccccc3c2Cl)CC1` (stereo not drawn), for which the Potency is 16.6 µM (active) in assay [16], 22.4 µM (active) in assay [2] and 25.1 µM (active) in assay [6]. Also, the Potency entry in assay [3], in [7] and in assay [8] was “inactive” each time.

Consider `CN1CCC(COc2cnc(-c3cccc(Cn4nc(-c5cccc(C#N)c5)ccc4=O)c3)nc2)CC1`, for which the Potency result in assay [9], in [10], in [12], in assay [2], in assay [13] and in assay [3] was “inactive” throughout. The Potency result in assay [14], in [5], in [15], in assay [6], in assay [7] and in assay [8] was “inactive” in each case.

As to `C[C@@H]1CCO[C@H]2Cn3cc(C(=O)NCc4ccc(F)cc4F)c(=O)c(O)c3C(=O)N12`, the Potency entry in assay [9] and in assay [4] was “inactive” each time. Further, the Potency in [7] is 25.1 µM (active).

On to `C[C@@H]1C[C@H]2[C@@H]3CCC4=CC(=O)C=C[C@]4(C)[C@@]3(F)[C@@H](O)C[C@]2(C)[C@@]1(O)C(=O)CO`, for which the Potency result in assay [12], in assay [1], in assay [2], in assay [13], in assay [3] and in assay [14] was “inactive” in each case. Further, the Potency entry in assay [4], in assay [5], in assay [15], in assay [6], in assay [7] and in [8] was “inactive” throughout.

On to `N#CC(c1ccc(Cl)cc1)c1c(Cl)cc(-n2ncc(=O)[nH]c2=O)cc1Cl` (stereo not drawn), for which the Potency result in assay [9] is “inactive”. The Potency in [10] was 13.2 µM (active); in [17] (tumour line C), 16.4 µM (active). The activity, negative = cell killing in assay [17] (setting [19]) was -18.3%.

With `CNC(=O)c1c(-c2ccc(F)cc2)oc2cc(N(CCO)S(C)(=O)=O)c(C3CC3)cc12`, the Potency entry in assay [12], in assay [2], in assay [13], in assay [3], in assay [14] and in assay [4] was “inactive” in each case. In addition, the Potency entry in [5], in assay [15], in [6], in assay [7] and in assay [8] was “inactive” each time.

Turning to `CC[C@H]1OC(=O)[C@H](C)[C@@H](O[C@H]2C[C@@](C)(OC)[C@@H](O)[C@H](C)O2)[C@H](C)[C@@H](O[C@@H]2O[C@H](C)C[C@H](N(C)C)[C@H]2O)[C@](C)(O)C[C@H](C)C(=NOCOCCOC)[C@H](C)[C@@H](O)[C@]1(C)O`, the activity, negative = cell killing in assay [17] (setting [19]) was -8.15%; in assay [17] (at 45.9 µM (top of the series), tumour line D), 4.24%; in [17] (at 46.1 µM (top of the series), tumour line C), -6.06%. In addition, the Potency entry in assay [18] is “inactive”.

On to `CC[C@H](CC#N)OC(=O)N[C@@H](C)c1cccc(NC(=O)Nc2ccc(-c3cnco3)c(OC)c2)c1`, for which the Potency entry in [1] and in assay [4] was “inactive” in each case. The Potency was 1.78 µM (active) in [13]; 1.78 µM (active) in [14]; 0.355 µM (active) in [15]; 6.31 µM (active) in assay [6]; 1.26 µM (active) in assay [7].
